Laboratory results reported in PubChem BioAssay AID1159580 (chemical genetic matrix, 2015).
Hit rate of the full screen: of about 5,500 compounds, about 2,000 (36%) were called active. About 18% were inconclusive and are not listed. Rule as the data show it: active = normalized growth mostly below about 0.91 (no sharp cut-off); inconclusive = no clear call, values can overlap the other calls; inactive = mostly above about 0.92. The list shows a part of the results.

Test: chemical genetic growth profiling, strain panel (AID 1159580);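 also: tested at 20 µM; growth read once vehicle control cultures reached saturation at 30 °C; 1 = growth at the plate median or of vehicle wells; lower values mean less growth of the strain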
Settings: S. cerevisiae deletion strains, growth OD

Measured: normalized growth

CCCCCCC/C=C\CCCCCCCCC(=O)O
inactive: locus YAL040C, strain CLN3, active compounds read low 1.01 | locus YCL061C, strain MRC1 (second series), active compounds read low 1.01 | locus YDR363W, strain ESC2, active compounds read low 1.02 | locus YER002W, strain NOP16, active compounds read low 1.03 | locus YGR229C, strain SMI1, active compounds read low 1.01 | locus YMR307W, strain GAS1, active compounds read low 1.01 | locus YNL153C, strain GIM3, active compounds read low 0.946 | locus YNL175C, strain NOP13, active compounds read low 0.996 | locus YNL197C, strain WHI3, active compounds read low 1.01 | locus YNL224C, strain SQS1, active compounds read low 1.01 | locus YOR083W, strain WHI5 (second series), active compounds read low 1.01
